This is part of a sample that, as a whole, favours compounds with a hit. Of some 83,000 tested, about 20% had one in any assay.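 Activity criterion: percent growth below 10, measured after cells in 96-well plates were exposed to a single compound concentration for 48 hours.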 Values without a mark were called inactive. The source made the active and inactive calls.

Holding throughout (assay): NCI-60 one-dose screen, 48 h (100 = growth as untreated, 0 = no growth, -100 = all killed)
One assay deals with DU-145 prostate. To be noted: 10 µM unless noted.
The subject of the next assay is K-562 leukemia. To be noted: 10 µM unless noted.
For another assay, the system named is MALME-3M melanoma. The note with it: 10 µM unless noted.
A further assay deals with MDA-MB-231 breast. To be noted: 10 µM unless noted.
In another assay the test system is RXF 393 renal. To be noted: 10 µM unless noted.
The test system of the next assay is SF-268 CNS. The note with it: 10 µM unless noted.
Another assay deals with SF-295 CNS. To be noted: 10 µM unless noted.
Another assay concerns SF-539 CNS. To be noted: 10 µM unless noted.
In the next assay the test system is UACC-257 melanoma. To be noted: 10 µM unless noted.
In another assay the test system is M14 melanoma. The note with it: 10 µM unless noted.
The test system of a further assay is HCT-15 colon. The note with it: 10 µM unless noted.
Another assay deals with HT29 colon. The note with it: 10 µM unless noted.
A further assay concerns SNB-75 CNS. The note with it: 10 µM unless noted.
The next assay concerns SNB-19 CNS. The note with it: 10 µM unless noted.
In the next assay the test system is U251 CNS. To be noted: 10 µM unless noted.
For a further assay, the system named is PC-3 prostate. To be noted: 10 µM unless noted.
The next assay deals with SK-MEL-5 melanoma. The note with it: 10 µM unless noted.
A further assay concerns UACC-62 melanoma. To be noted: 10 µM unless noted.
Another assay has as its system LOX IMVI melanoma. To be noted: 10 µM.
For a further assay, the system named is SK-MEL-28 melanoma. To be noted: 10 µM unless noted.

On to `O=C(NN1C(=O)/C(=C/C=C/c2ccc([N+](=O)[O-])o2)SC1=S)c1ccccc1O`, for which the growth in the assay with DU-145 prostate was -100% (active); in the assay with K-562 leukemia it was 7.19% (active); in the assay with MALME-3M melanoma, -95% (active); in the assay with MDA-MB-231 breast, -93.1% (active); with RXF 393 renal, -94.5% (active); in the assay with SF-268 CNS it was -81.4% (active). Also, the growth with SF-295 CNS was -48.2% (active); in the assay with SF-539 CNS, -100% (active); with UACC-257 melanoma it was -85% (active); with M14 melanoma, -81.3% (active); in the assay on HCT-15 colon it was -80.3% (active); in the assay on HT29 colon, -72.2% (active). The growth in the assay with SNB-75 CNS is -61.8% (active); in the assay with SNB-19 CNS, -96.1% (active); with U251 CNS it was -99.5% (active); with PC-3 prostate, -6.66% (active); in the assay on SK-MEL-5 melanoma it was -100% (active); with UACC-62 melanoma, -93.7% (active). Besides, the values for the growth in the assay with LOX IMVI melanoma and in the assay with SK-MEL-28 melanoma were -91.6% (active) and -94.6% (active), respectively.

Take `Cn1cc(-c2nc(N)nnc2-c2c[nH]c3ccc(Br)cc23)c2cc(Br)cnc21`: the growth was 14.2% in the assay with DU-145 prostate; 0.943% (active) with K-562 leukemia; 4.82% (active) in the assay on MALME-3M melanoma; 11.4% in the assay on MDA-MB-231 breast; -8.55% (active) with RXF 393 renal; 10.9% in the assay on SF-268 CNS. The growth was 11.4% in the assay on SF-295 CNS; -9.44% (active) with SF-539 CNS; 47.3% in the assay on UACC-257 melanoma; 0.895% (active) in the assay with M14 melanoma; 3.67% (active) in the assay with HCT-15 colon; -31.5% (active) in the assay on HT29 colon. Further, the growth in the assay on SNB-75 CNS was -0.672% (active); in the assay with SNB-19 CNS, 33.9%; in the assay with U251 CNS, 8.22% (active); in the assay on PC-3 prostate it was 3.39% (active); with SK-MEL-5 melanoma, -63.5% (active); with UACC-62 melanoma, 8.26% (active). Further, the growth with LOX IMVI melanoma was 17.3%; in the assay on SK-MEL-28 melanoma, 27.1%.

As for `COc1ccc2[nH]cc(-c3nnc(N)nc3-c3cn(C)c4ncc(Br)cc34)c2c1`, the growth with DU-145 prostate is 93%; with K-562 leukemia, 52.5%; in the assay with MALME-3M melanoma it was 121%; in the assay on MDA-MB-231 breast it was 45.8%; in the assay with RXF 393 renal, 27.1%; in the assay on SF-268 CNS, 81.4%. Besides, the growth in the assay on SF-295 CNS was 83.1%; in the assay with SF-539 CNS, 66.5%; in the assay on UACC-257 melanoma it was 106%; in the assay on M14 melanoma it was 105%; in the assay on HCT-15 colon it was 68.5%; in the assay on HT29 colon, 82.6%. Besides, the growth with SNB-75 CNS is 31.7%; in the assay on SNB-19 CNS, 69.6%; with U251 CNS it was 75.1%; in the assay with PC-3 prostate, 72.9%; in the assay with SK-MEL-5 melanoma, 85.7%; in the assay with UACC-62 melanoma, 68.5%. For the same molecule, the growth is 71.9% in the assay with LOX IMVI melanoma and 54% with SK-MEL-28 melanoma.

Regarding `COc1ccc(/C=C/c2n(Cc3ccc4ccccc4c3)c3ccccc3[n+]2Cc2ccc3ccccc3c2)cc1`, the growth is -93.1% (active) with DU-145 prostate; 1.11% (active) in the assay on K-562 leukemia; -85.7% (active) in the assay with MALME-3M melanoma; -86.5% (active) with MDA-MB-231 breast; -74.7% (active) in the assay with RXF 393 renal; -80.5% (active) with SF-268 CNS. In addition, the growth with SF-295 CNS was -95.8% (active); with SF-539 CNS it was -95.5% (active); in the assay on UACC-257 melanoma, -91.7% (active); with M14 melanoma, -88.3% (active); in the assay on HCT-15 colon it was -76.9% (active); in the assay on HT29 colon, -97.1% (active). The growth with SNB-75 CNS was -95.7% (active); with SNB-19 CNS it was -94.6% (active); in the assay on U251 CNS, -94.3% (active); in the assay on PC-3 prostate, -25.1% (active); with SK-MEL-5 melanoma, -97.6% (active); with UACC-62 melanoma, -90.5% (active). Further, the growth is -80.4% (active) in the assay with LOX IMVI melanoma and -89% (active) in the assay with SK-MEL-28 melanoma.

For `O=C(COc1ccc2c(c1)CCCC(=O)N2)NCc1ccccc1`, the growth was 113% in the assay on DU-145 prostate; 43.4% in the assay on K-562 leukemia; 95.6% in the assay with MALME-3M melanoma; 82.4% with MDA-MB-231 breast; 93.2% in the assay with RXF 393 renal; 97.5% in the assay on SF-268 CNS. In addition, the growth with SF-295 CNS was 90.8%; in the assay on SF-539 CNS it was 87.3%; with UACC-257 melanoma it was 98%; with M14 melanoma, 83%; with HCT-15 colon it was 42%; in the assay with HT29 colon, 103%. For the same molecule, the growth with SNB-75 CNS was 92.9%; in the assay with SNB-19 CNS, 89%; in the assay with U251 CNS, 90.6%; in the assay on PC-3 prostate it was 94.9%; in the assay on SK-MEL-5 melanoma, 82%; in the assay on UACC-62 melanoma, 86.5%. Also, the growth was 78.1% with LOX IMVI melanoma and 90.4% in the assay on SK-MEL-28 melanoma.

For `COc1cccc(-c2nc(Nc3ccc(S(N)(=O)=O)cc3)c3ccccc3n2)c1`, the growth was 29.4% in the assay on DU-145 prostate; 10.3% with K-562 leukemia; 37.9% in the assay on MALME-3M melanoma; 13.3% in the assay on MDA-MB-231 breast; 12.5% in the assay on RXF 393 renal; 33.7% in the assay on SF-268 CNS. Also, the growth was 2.4% (active) with SF-295 CNS; 11.9% in the assay with SF-539 CNS; 68.4% in the assay on UACC-257 melanoma; 38.7% with M14 melanoma; 5.48% (active) with HCT-15 colon; 13.8% in the assay on HT29 colon. Further, the growth with SNB-75 CNS is 61.1%; in the assay with SNB-19 CNS, 50.4%; with U251 CNS it was 40.3%; in the assay on PC-3 prostate it was 29.3%; in the assay on SK-MEL-5 melanoma, 25.6%; in the assay with UACC-62 melanoma it was 37.5%. For the same molecule, the values for the growth in the assay with LOX IMVI melanoma and in the assay with SK-MEL-28 melanoma were 24.8% and 47.3%, respectively.

Turning to `CN(C)c1nc(NCCNS(=O)(=O)c2ccc(C3=Nc4c(N)nc(N)nc4NC(c4ccc(Cl)cc4)C3)cc2)nc(Nc2ccc(F)cc2)n1` (stereo not given), the growth in the assay on DU-145 prostate is 64%; in the assay on K-562 leukemia it was 11.8%; in the assay on MALME-3M melanoma, 14.6%; in the assay on MDA-MB-231 breast, 11.2%; in the assay on RXF 393 renal, 20.1%; in the assay on SF-268 CNS, 43.7%. The growth with SF-295 CNS was 48.5%; with SF-539 CNS it was -51.1% (active); with UACC-257 melanoma, 42.6%; with M14 melanoma, 11.6%; in the assay on HCT-15 colon, 32%; in the assay with HT29 colon it was -41.4% (active). The growth with SNB-75 CNS was 53.2%; with SNB-19 CNS, 34.5%; in the assay with U251 CNS, 27.5%; in the assay with PC-3 prostate it was 31.3%; in the assay with SK-MEL-5 melanoma, -48.7% (active); in the assay on UACC-62 melanoma it was 25.6%. In addition, the growth was -56.4% (active) in the assay on LOX IMVI melanoma and 38.9% in the assay with SK-MEL-28 melanoma.

As to `O=C1CC(Sc2n[nH]c(-c3ccncc3)n2)C(=O)N1c1ccc(Br)cc1` (stereo not given), the growth was 117% in the assay on DU-145 prostate; 88.5% with K-562 leukemia; 104% with MALME-3M melanoma; 99% in the assay on MDA-MB-231 breast; 137% in the assay on RXF 393 renal; 117% in the assay on SF-268 CNS. The growth with SF-295 CNS is 107%; in the assay on SF-539 CNS, 102%; with UACC-257 melanoma, 105%; with M14 melanoma, 115%; in the assay with HCT-15 colon, 102%; in the assay on HT29 colon, 112%. Moreover, the growth was 106% in the assay with SNB-75 CNS; 96.1% with SNB-19 CNS; 107% in the assay on U251 CNS; 118% with PC-3 prostate; 115% in the assay on SK-MEL-5 melanoma; 96.9% in the assay with UACC-62 melanoma. The figures for the growth in the assay on LOX IMVI melanoma and in the assay with SK-MEL-28 melanoma were 100% and 108%, respectively.
